From the supplement of paper PMC10646978
± gives the standard deviation.

Experiments:
Details in all cases: modulator concentration 10 µM
[1] = test system: RAW-Dual (murine macrophage reporter line); assay: NF-kB reporter (SEAP) activity fold change vs agonist alone; higher = enhanced NF-kB activity
Procedure, shortened: (§1)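 RAW-Dual murine macrophage reporter cells were plated at 50 000 per well in 384-well plates, pin-transferred compound to 10 μM final, and pre-incubated for 1 hour at 37 °C before a PRR agonist was added and the cells incubated overnight. NF-κB activity was read from supernatant SEAP with QUANTI-Blue at 620 nm absorbance, and IRF activity from Lucia luciferase with QUANTI-Luc by luminescence. Each signal was expressed as fold change by dividing by the mean agonist-only control on the same plate. Two replicate plates were averaged, with errors obtained by propagation.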

[2] = test system: RAW-Dual (murine macrophage reporter line); assay: IRF reporter (Lucia luciferase) activity fold change vs agonist alone; higher = enhanced IRF activity
Procedure, shortened: as §1

[3] = test system: RAW-Dual (murine macrophage reporter line); assay: viability score (confluency relative to resting cells, overnight) (fraction); higher = more viable, active = viable (0.7 or more)
Procedure, shortened: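 Confluency was the readout: RAW-Dual macrophages were imaged with IncuCyte after an overnight exposure to compound at 10 μM final. IncuCyte software produced two masks over all imaged wells. The viability score expresses confluency against resting cells, and both masks had to exceed 70% of resting cells for a compound to meet the cutoff.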

[4] = agonist: CpG ODN 1826 0.5 ug/mL

SMILES | NF-kB reporter [1, 4] | NF-kB reporter ([1]; agonist: LPS 0.1 ug/mL) | NF-kB reporter ([1]; agonist: MPLA […]) | IRF reporter ([2]; agonist: 3'3'-cGAMP 10 ug/mL) | IRF reporter ([2]; agonist: LPS 0.1 ug/mL) | IRF reporter ([2]; agonist: MPLA […]) | viability score [3]
O=C(O)CCCCC1CCSS1 (centres undefined) | 0.761 ± 0.034 | 0.968 ± 0.077 | 1.05 ± 0.056 | 1.03 ± 0.047 | 1.33 ± 0.33 | 1.51 ± 0.52 | 0.978 (active)
CS(=O)(=O)N(CC(=O)N1CCCCCC1)c1ccc(Cl)c(C(F)(F)F)c1 | 0.958 ± 0.11 | 1.21 ± 0.081 | 0.958 ± 0.036 | 0.974 ± 0.12 | 1.13 ± 0.15 | 1.15 ± 0.24 | 1 (active)
O=C(CCCCCN1C(=O)c2cccc3cccc(c23)C1=O)NCCO | 0.954 ± 0.082 | 1.01 ± 0.082 | 0.872 ± 0.074 | 0.886 ± 0.036 | 1.29 ± 0.086 | 1.19 ± 0.14 | 1 (active)
Cc1cc2nc3sc(=Cc4ccccc4OCc4ccc(Cl)cc4Cl)c(=O)n3c2cc1C | 0.975 ± 0.088 | 1.07 ± 0.069 | 0.962 ± 0.072 | 0.99 ± 0.034 | 1.47 ± 0.18 | 1.14 ± 0.12 | 0.999 (active)
COc1cccc(C=Nc2cccc([N+](=O)[O-])c2C)c1O | 0.661 ± 0.054 | 0.906 ± 0.066 | 0.978 ± 0.035 | 0.903 ± 0.077 | 0.93 ± 0.088 | 0.948 ± 0.17 | 1 (active)
C=C(C)CSC1=C(C#N)C(c2ccccc2)CC(=O)N1 (centres undefined) | 1.13 ± 0.091 | 0.954 ± 0.071 | 0.951 ± 0.092 | 0.772 ± 0.025 | 1.03 ± 0.15 | 0.999 ± 0.17 | 1.01 (active)
COc1ccc(Cl)cc1C(=O)N1CCC(S(=O)(=O)c2nncn2C)CC1 | 0.944 ± 0.051 | 1.04 ± 0.11 | 0.858 ± 0.038 | 1 ± 0.052 | 1.19 ± 0.085 | 1.11 ± 0.29 | 0.994 (active)
CC12CC3CC(C)(C1)CC(CNC(=O)c1ccc([N+](=O)[O-])cc1)(C3)C2 | 1.1 ± 0.1 | 0.895 ± 0.065 | 0.957 ± 0.09 | 0.999 ± 0.032 | 1.38 ± 0.22 | 1.48 ± 0.37 | 1 (active)
CCOc1ccc(S(=O)(=O)NCCn2nc(C3CC3)ccc2=O)cc1C | 1.01 ± 0.063 | 1.07 ± 0.12 | 1.04 ± 0.045 | 1.02 ± 0.051 | 0.993 ± 0.079 | 0.875 ± 0.15 | 0.982 (active)
COc1cccc(N2CCN(C3CCN(CC4CCOCC4)CC3)CC2)c1 | 0.75 ± 0.078 | 1.03 ± 0.11 | 1.22 ± 0.17 | 0.901 ± 0.043 | 1.26 ± 0.23 | 1.42 ± 0.49 | 0.966 (active)
CC1=C(C(N)=O)C(c2cccs2)NC(=O)N1 (centres undefined) | 0.974 ± 0.086 | 1.03 ± 0.12 | 0.944 ± 0.034 | 1.01 ± 0.15 | 0.963 ± 0.045 | 0.942 ± 0.063 | 0.999 (active)
CC12CCC3c4ccc(O)cc4CCC3C1CC(O)C2O (centres undefined) | 1.17 ± 0.28 | 1.28 ± 0.075 | 1.24 ± 0.093 | 0.596 ± 0.022 | 1.39 ± 0.16 | 1.44 ± 0.14 | 0.97 (active)
O=C(O)C1C(c2ccccc2)C(C(=O)OCc2ccccc2)C1c1ccccc1 (centres undefined) | 0.926 ± 0.089 | 1.09 ± 0.062 | 1.05 ± 0.079 | 1.03 ± 0.078 | 1.24 ± 0.087 | 1.03 ± 0.076 | 1.01 (active)
CCCCC1=NC2(CCCC2)C(=O)N1Cc1ccc(-c2ccccc2-c2nnn[nH]2)cc1 [Prestw-1736] | 1.21 ± 0.29 | 0.96 ± 0.057 | 0.952 ± 0.087 | 0.943 ± 0.034 | 1.22 ± 0.19 | 1.06 ± 0.18 | 1 (active)
Nc1ncnc2c1ncn2[C@@H]1O[C@H](CO)[C@@H](O)[C@H]1O | 1.03 ± 0.08 | 1.13 ± 0.079 | 1.17 ± 0.11 | 1.22 ± 0.25 | 0.879 ± 0.03 | 0.852 ± 0.11 | 1 (active)
COc1ccc(CCNc2cc(C)nc3cc(-c4ccc(OC)c(OC)c4)nn23)cc1OC | 1.18 ± 0.067 | 1.13 ± 0.086 | 1.27 ± 0.035 | 0.733 ± 0.026 | 0.978 ± 0.073 | 1.13 ± 0.11 | 1 (active)
O=C(CN(CCc1ccccc1)S(=O)(=O)c1ccc(Cl)cc1)NCc1ccncc1 | 1.03 ± 0.19 | 0.976 ± 0.076 | 0.941 ± 0.12 | 0.954 ± 0.025 | 1.17 ± 0.11 | 1.16 ± 0.26 | 1.01 (active)
CCCCS(=O)(=O)N[C@@H](Cc1ccc(OCCCCC2CCNCC2)cc1)C(=O)O.Cl.O | 1.2 ± 0.34 | 1.05 ± 0.057 | 0.987 ± 0.075 | 0.907 ± 0.035 | 1.14 ± 0.23 | 1.26 ± 0.12 | 0.99 (active)
O=C(Cn1ccnc1[N+](=O)[O-])NCCO [Prestw-649] | 1.09 ± 0.081 | 1.01 ± 0.12 | 1.05 ± 0.03 | 1.09 ± 0.16 | 0.982 ± 0.11 | 0.994 ± 0.15 | 1 (active)
CCOC(=O)C1=C(COCCN)NC(C)=C(C(=O)OC)C1c1ccccc1Cl.O=S(=O)(O)c1ccccc1 (centres undefined) | 0.921 ± 0.14 | 1.33 ± 0.18 | 3.73 ± 0.3 | 0.449 ± 0.058 | 1.55 ± 0.2 | 5.89 ± 1.2 | 0.0981 (inactive)
CC(C)C(=O)Nc1ccc([N+](=O)[O-])c(C(F)(F)F)c1 | 1.42 ± 0.3 | 1.06 ± 0.077 | 1.25 ± 0.2 | 0.762 ± 0.04 | 0.97 ± 0.11 | 1.04 ± 0.12 | 0.968 (active)
O=C(OCCN1CCOCC1)c1ccc(O)cc1O | 1.21 ± 0.12 | 1.06 ± 0.1 | 1.06 ± 0.056 | 1.05 ± 0.14 | 0.972 ± 0.044 | 0.856 ± 0.076 | 0.999 (active)
O=C1c2ccc(-c3ccc4c(c3)C(=O)N(CCO)C4=O)cc2C(=O)N1CCO | 0.94 ± 0.078 | 1.03 ± 0.063 | 0.912 ± 0.1 | 0.934 ± 0.048 | 1.33 ± 0.09 | 1.24 ± 0.3 | 1 (active)
COc1ccc2cc(Br)ccc2c1CC(N)=O | 1.09 ± 0.086 | 1.07 ± 0.12 | 1.04 ± 0.046 | 0.89 ± 0.13 | 1.07 ± 0.072 | 0.961 ± 0.14 | 0.968 (active)
CC(C)(O)c1ccccc1CC[C@@H](SCC1(CC(=O)O)CC1)c1cccc(/C=C/c2ccc3ccc(Cl)cc3n2)c1 [Prestw-1189] | 1.1 ± 0.084 | 0.765 ± 0.056 | 1.04 ± 0.098 | 1.05 ± 0.048 | 1.27 ± 0.16 | 1.41 ± 0.34 | 0.881 (active)
CCc1c(C)[nH]c2c1C(=O)C(CN1CCOCC1)CC2 (centres undefined) [Prestw-1035] | 1.2 ± 0.1 | 0.92 ± 0.07 | 0.934 ± 0.027 | 1.03 ± 0.04 | 0.925 ± 0.049 | 0.959 ± 0.11 | 1 (active)
O=c1ccc(-c2ccncc2)nn1CC1CCN(CC(F)(F)F)CC1 | 0.924 ± 0.046 | 0.973 ± 0.077 | 0.955 ± 0.051 | 0.858 ± 0.043 | 0.884 ± 0.07 | 0.832 ± 0.17 | 0.964 (active)
